# Bioassay records as filed in PubChem.
# SW480 rerep: DNA re-replication induction in SW480 cells. Potency, µM (titrated, usually from 46.1 µM), for inactives: at the highest dose re-replication activation, hits mostly activators. AID 624297. SW480 DNA re-replication, Hoechst DNA content imaging, 48 h. actives 1.8% (n = 340,000); further: % of control where 0% means no effect; nearly all actives have a fitted effect of over 55% in size
#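 Cells (250 per well) received 23 nL compound or DMSO by pin tool and were kept 48 hr at 37 C, 5% CO2. Nuclei were then stained with Hoechst for 40 min and scanned for DNA content.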
# KB-V1 cytotox: KB-V1 MDR subline cytotoxicity | actives 3.4% (n = 400,000) | Potency, µM (titrated, usually from 46.1 µM), actives largely listed as cytotoxic | KB-V1 MDR cells viability, CellTiter-Glo, 72 h; further: on the % scale 0 is the no-effect control and ±100 the full control effect; nearly all actives have a fitted effect of over 60% in size
#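 KB-V1 cells (P-gp-expressing MDR subline of KB-3-1) in phenol-red-free DMEM with 10% FBS were exposed to library compounds over a concentration series for 72 h at 37 degrees C. Viability read by CellTiter-Glo luminescence; concentration-effect curves fitted after normalization.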
# PTAP TSG101 blk: blocks PTAP/TSG101 interaction to inhibit HIV-1 budding | Q99816 | Fluorescence polarization, FITC-PTAP peptide / Tsg101 binding | Potency, µM (highest dose often 115 µM), for the others: at the highest dose activity change, negative = inhibition, usual class: inhibitors | 340,000 tested, under 10 active; active means well fitted inhibition curve with a large enough effect in the main read-out, with a control signal flat, not every such curve was filed as active; inconclusive means small, poorly fitted or top-dose-only effect, or effect the other way, or a change in a side signal; inactive means no such curve, though single readings can be large or run the other way; further: % of control where 0% means no effect
# Target sequence (Q99816 whole entry, looked up): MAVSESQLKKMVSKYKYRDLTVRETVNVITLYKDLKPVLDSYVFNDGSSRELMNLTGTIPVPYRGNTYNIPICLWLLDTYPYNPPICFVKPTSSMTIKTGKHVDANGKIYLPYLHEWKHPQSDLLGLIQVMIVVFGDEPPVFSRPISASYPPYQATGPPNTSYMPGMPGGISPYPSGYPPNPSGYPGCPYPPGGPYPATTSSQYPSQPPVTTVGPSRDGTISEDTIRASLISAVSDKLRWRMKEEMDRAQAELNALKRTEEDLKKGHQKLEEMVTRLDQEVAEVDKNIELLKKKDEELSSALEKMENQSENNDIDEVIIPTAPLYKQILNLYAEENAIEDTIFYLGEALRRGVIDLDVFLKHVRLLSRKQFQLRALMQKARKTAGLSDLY
#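 Fluorescence polarization binding of Tsg101 binding domain (10 uM final) to FITC-labeled PTAP peptide (50 nM final) in HEPES pH 7.5 buffer with NaCl, Tween 20, EDTA, TCEP. Compounds added before peptide; binding 20 min at RT.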
# KB-3-1 cytotox: KB-3-1 parental cell cytotoxicity. KB-3-1 viability, CellTiter-Glo ATP luminescence, 72 h. Potency, µM (series often up to 46.1 µM), usual class: cytotoxic. actives 1.4% (n = 400,000). AID 1347075; further: on the % scale 0 is the no-effect control and ±100 the full control effect; nearly all actives have a fitted effect of over 60% in size
#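 Here the drug-naive KB-3-1 line serves as comparator for MDR sub-line selectivity; cells received compound titrations, 72 h at 37 °C, then CellTiter-Glo readout.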
# MCF10A rerep: induces DNA re-replication in MCF 10a normal breast cells; MCF 10A DNA re-replication, Hoechst nuclear intensity, 48 h; Potency, µM (top dose mostly 46.1 µM), for the others: at the highest dose activity, positive = re-replication, usual class: activators; actives 2.9% (n = 350,000); AID 624296; further: % of control where 0% means no effect; nearly all actives have a fitted effect of over 50% in size
# PINK1 modulator: changes PINK1 expression. PINK1 immunofluorescence, high-content cytometry, 24 h. Potency, µM (series often up to 76.6 µM), inactives show at the top dose activation (PINK1 increase), usual class: activators. actives 0.2% (n = 410,000); active means well fitted activation curve with a large enough effect; inconclusive means small, poorly fitted or top-dose-only effect; cell line not stated here; further: % of control where 0% means no effect; nearly all actives have a fitted effect of over 65% in size
#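 Stable cell line, 250 cells/well, 12 h attachment; compounds pinned at 5 concentrations, 24 h; CCCP control. Fixed with nuclear dye, primary antibodies 12 h at 10 degrees C, secondary plus cell stain; laser-scanning cytometer read.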
# An asterisk follows results filed as active; i = inactive; ? = inconclusive; . = not tested or not shown; [ ] = another dose, or the depositor's remark. This is a sample that favours compounds with a hit; in the whole collection about 6.8% have one here. Unless noted, the call rests on the fitted dose curve; in most records, active means well fitted curve in the direction sought with a large enough effect; inconclusive means small, poorly fitted or top-dose-only effect, or another doubt; inactive means no such curve, though single readings can be large; an effect the other way counts as inactive or inconclusive. Potency means the concentration at half of the fitted maximal effect.
SMILES,SW480 rerep,KB-V1 cytotox,PTAP TSG101 blk,KB-3-1 cytotox,MCF10A rerep,PINK1 modulator
CC1CCN(C(=O)CSc2nnc(NC(=O)Nc3ccccc3)s2)CC1,.,.,.,.,.,0%
CNC(=S)N(CCc1ccc(S(N)(=O)=O)cc1)C1CC(=O)N(c2ccccc2F)C1=O (stereo not given),5.8µM*,i,1%,?,7%[9.22 µM],?
CC(C)=Nc1ccccc1C1COC(=O)C1=N (stereo not given),0.52µM*,i,1%,i,-70%,4%
OC(COc1ccc(OCc2ccccc2)cc1)CN1CCOCC1 (stereo not given),?,i,-7%,i,9.2µM*,2%[38.3 µM]
COc1ccc(CCNC(=O)CN(c2cc(C(F)(F)F)ccc2Cl)S(C)(=O)=O)cc1,.,i,.,i,.,-1%
Fc1ccc2[nH]c3c(NCc4ccco4)ncnc3c2c1,.,i,.,?,.,0%
CCCc1cc(C(=O)Nc2cccc3ccccc23)n(C)n1,20%,i,-2%,i,?,11%
Cc1ccc2nc3c(cc(C(=O)NCCN4CCOCC4)c(=N)n3CCCN3CCOCC3)c(=O)n2c1,1.8µM*,i,0%,i,?,-2%
CC1=C(C(=O)NCc2ccc(Cl)cc2)C2(CCCCC2)OC1=O,.,.,.,.,.,0%
C=CCN(c1ccccc1OC)S(=O)(=O)c1cccc(C(=O)OCC(=O)c2c(N)n(C)c(=O)n(C)c2=O)c1,1%,8.2µM*,-4%,?,20%,3%
Cc1ccccc1NC(=O)Cc1nc(COC(=O)c2cc(Cl)ccc2O)cs1,2%,i,-3%,i,-1%,2%
COCC(=O)Nc1cc(C(=O)N2CCC(c3ccccc3)CC2)cc2nc(-c3ccccc3)n(C)c12,.,.,.,.,.,5%
CCc1ccc(CNC(=O)CCCn2ccc3cc(S(=O)(=O)N4CCCC4)ccc32)cc1,.,?,.,5.8µM*,.,1%
COC(=O)[C@@H]1CCCN1Cc1ccc2c(c1)CN(Cc1cccn1-c1ccc(Cl)cn1)CCO2,.,.,.,.,.,-1%
O=C(c1ccc(Br)cc1)C(CN1CCOCC1)c1ccccc1 (stereo not given),?,?,3%,?,18µM*,-4%
COC(=O)c1ccc(COc2cccc3c2CCN(Cc2cccc(C)c2)C3=O)o1,?,16µM*,2%,?,?,0%
CCOc1ccc(C(=O)Nc2ccc(NC(=O)c3ccco3)c(Cl)c2)cc1Br,-14%,i,-4%,i,5.8µM*,?
COc1ccc(C(=O)NNC(=S)NC(=O)c2ccco2)cc1,5%,?,0%,?,13%,-2%
Cc1cc(CCNC=O)c(C)c2c1sc1ccccc12,3%,16µM*,-2%,16µM*,?,1%
COc1ccc(/C=C2\SC(=O)N(CC(=O)Nc3cccc(C)c3)C2=O)cc1O,?,i,-1%,i,21µM*,5%
CC[C@@]1(O)CC2CN(CCc3c([nH]c4ccccc34)[C@](C(=O)OC)(c3cc4c(cc3OC)N(C)C3[C@@](O)(C(=O)OC)C(OC(C)=O)[C@]5(CC)C=CCN6CC[C@@]43C65)C2)C1 (stereo not given in full),0.67µM*,.,.,.,?,.
N#C/C(=C(/O)c1ccc(Br)s1)c1nc2ccccc2[nH]1,7.3µM*,?,0%,6.5µM*,2.9µM*,14%
COc1ccccc1N(C(=O)CCl)c1cn(C(C)=O)c2ccccc12,?,15µM*,-11%,?,?,-2%
N#Cc1cnn2c(N)c(-c3ccc(Cl)cc3)cnc12,?,4.1µM*,0%,?,-20%,-1%
CCOc1ccc(S(=O)(=O)N2CCN(c3ccc(C)cc3C)CC2)c2ccccc12,.,?,.,i,.,0%
SMILES,SW480 rerep,KB-V1 cytotox,PTAP TSG101 blk,KB-3-1 cytotox,MCF10A rerep,PINK1 modulator
CCCc1cc(C(=O)Nc2ccc(C(=O)c3ccc(C)cc3)cc2)n(C)n1,82%,i,0%,i,18µM*,8%
Cc1ccnc(N2C(=O)c3cccc4c([N+](=O)[O-])ccc(c34)C2=O)c1,3.7µM*,i,-26%,i,4.6µM*,-3%[38.3 µM]
CCSc1nnc(C(C)NC(=O)c2ccc(OC)cc2)n1C (stereo not given),.,.,.,.,.,1%
COc1ccc(-c2nnc(-c3cccs3)o2)cc1OC,-11%,6.5µM*,-11%,i,-3%,-3%[38.3 µM]
CCc1ccccc1N(C)C(=O)c1cn(CC(C)C)c(=O)c2cc(OC)c(OC)cc12,.,i,.,i,.,1%
CCCCNC(=O)C[C@@H]1C[C@@]2(C(=O)OC)CC(C)(C)CC=C2N(Cc2cccc3ccccc23)C1=O,.,?,.,i,.,.
CCCc1nnc(NC(=O)c2nc(S(=O)(=O)Cc3ccc(C)cc3)ncc2Cl)s1,8.2µM*,i,0%,?,3.7µM*,1%
Cc1ccc(C(C)C)c(OCCCN2C(=O)NC(C)(C)C2=O)c1,10%,15µM*,-4%,i,?,-4%
COCCN1CCN(C(=O)c2cnn(-c3nccc(-c4ccccc4OC)n3)c2-c2ccco2)CC1,.,.,.,.,.,0%
CC1(C)Cc2ccccc2-c2nnc(SCc3ccccc3)n21,-4%,i,-3%,i,-4%,.
CCCCCCCCCCC(CO)CCCCCCCC (stereo not given),-1%,.,.,.,1%,.
COc1ccc2[nH]c(=O)c(C(c3nnnn3C3CCCC3)N(C)C3CCCCC3)cc2c1 (stereo not given),16%,5.2µM*,-6%,i,14%,1%
O=C(CCCN1C(=O)/C(=C/c2ccccc2)SC1=S)N1CCOCC1,22%,?,-1%,?,11%,1%
Cc1ccc2nc(NC(=O)c3ccc(S(=O)(=O)N4CCC(C)CC4)cc3)sc2c1,.,i,.,i,.,-3%
Cc1cccc(Oc2nc(-c3ccccn3)nc3ccccc23)c1,79%,?,-6%,i,5%,12%
CCN1CCN(c2oc(-c3ccc(COc4ccccc4C)o3)nc2C#N)CC1,.,i,.,21µM*,.,-1%
CCCOc1ccc(CNC(=O)c2cc3ccccn3n2)cc1,.,i,.,i,.,4%
S=C(Nc1ccc2nsnc2c1)N1CCCCCC1,?,i,-2%,i,1%,-1%
CCCCCCCCc1nnc(N)s1,5%,i,1%,i,2%,-1%
Cc1ccc(C)c(C(=O)N2CCC(C3(c4ccccn4)NC(=O)N(CC4CCCO4)C3=O)CC2)c1 (stereo not given),.,.,.,.,.,-1%
COc1ccc(-c2[nH]c3ccccc3c2SCCNC(=O)c2ccccc2)cc1,13%,i,0%,21µM*,17%,3%
CSc1nc2sc(-c3ccccc3)cc2c(=O)n1N,-218%,9.2µM*,-6%,?,-1%,0%
Cc1ccc(C)c(N2CCN(c3nc4ccccc4c4nc(-c5cccnc5)nn34)CC2)c1,.,?,.,i,.,0%
